ANO1 activ = mouse TMEM16A channel activation, primary screen. 0.3% of 340,000 active. AID 623877. HEK293 TMEM16A/YFP-H148Q/I152L, iodide quench fluorescence; stronger effect = lower value. B-score at 10 µM;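 active means fluorescence-ratio B-score plate-corrected deviation score at least 3 library SD below zero, with starting fluorescence score within 5 deviations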;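 further: channel opened by trigger with iodide after compound preincubation; score built on the fluorescence ratio of max minus min over baseline; more negative score means more quench and so TMEM16A activation or potentiation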
CHT PAM = allosterically activates the human high affinity choline transporter; B-score at 10 µM; AID 488977; CHT-expressing cells, membrane potential dye, choline EC20; stronger effect = higher value; LV-AA mutant CHT in HEK293 cells; 0.49% of 310,000 active;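 active means initial fluorescence not abnormally high and integrated response B-score, plate-corrected, over 3 SD above library mean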
CHT inh = inhibitors of human choline transporter CHT | CHT-expressing cells, membrane potential dye, choline response; stronger effect = lower value | B-score at 10 µM | Q9GZV3 | 0.86% of 310,000 active | AID 488975;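 active means B-score over 3 SD under the library average, and starting fluorescence ratio not unusually high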;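 further: choline stimulus applied at its EC90 after an EC20 pre-addition; B-score computed on integrated fluorescence ratio after choline addition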
ANO1 block = blocks the mouse calcium-activated chloride channel TMEM16A; Q8BHY3; HEK293 TMEM16A/YFP iodide influx fluorescence, ionomycin; normalized B-score (activity score, 25-100; higher = stronger inhibition) at 10 µM; 1.2% of 310,000 active;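 active means ratio plate-corrected score three or more library SD toward inhibition, starting fluorescence score within five deviations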;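 further: score derived from kinetic fluorescence span divided by baseline fluorescence per well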
CHT inh conf = confirmation of human choline transporter CHT inhibitors; shares compounds with CHT inh; CHT-expressing cells, choline membrane potential dye; LV-to-AA substituted CHT, HEK293 cells; CHT activity remaining % of control (stronger effect = lower value), % at 10 µM; 70% of 2,400 active; AID 493221;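 active means choline transporter activity left, mean of duplicates at 10 µM, below buffer-only control mean minus 3 SD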;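 further: depolarization triggered by choline at its EC90 following an EC20 pre-addition; 0% = hemicholinium-3 full block and 100% = buffer-only control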
HEK293 MPD ctr = CHT inhibitor counter-screen hit in parental HEK293 cells. membrane potential ratio readout (active if shifted either direction beyond buffer ±3SD; no single direction) at 10 µM. membrane potential dye, choline response; active = decrease or increase beyond buffer ±3SD. 4% of 2,400 active. shares compounds with CHT inh;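 further: parental cells lack the transporter so any hit is non-specific; ratio is peak minus trough fluorescence over baseline after EC90 choline challenge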
* = called active by the depositor. An excerpt weighted towards active compounds, which were near 2.3% of everything screened.

How did Cc1onc(-c2ccccc2Cl)c1C(=O)Nc1nnc(-c2cccc([N+](=O)[O-])c2)s1 do in these assays?
ANO1 activ: inactive; CHT PAM: inactive; CHT inh: -6.9*; ANO1 block: 100*; CHT inh conf: 51.4%*; HEK293 MPD ctr: inactive

What do the screens show for `O=C(Nn1c(Cc2cccs2)nc2ccccc2c1=O)c1ccc(F)c(F)c1`?
ANO1 activ: inactive; CHT PAM: inactive; CHT inh: inactive; ANO1 block: inactive

Results for O=C(NCc1ccc(Cl)cc1)c1ccc(CNc2c(N3CCCC3)c(=O)c2=O)cc1 ?
ANO1 activ: inactive; CHT PAM: inactive; CHT inh: -6.24*; ANO1 block: inactive; CHT inh conf: inactive; HEK293 MPD ctr: inactive

How did COc1ccc(-n2cnnc2SCC(=O)Nc2cc(S(=O)(=O)N3CCCCC3)ccc2C)cc1 do in these assays?
ANO1 activ: inactive; CHT PAM: inactive; CHT inh: -5.31*; ANO1 block: inactive; CHT inh conf: 53.1%*; HEK293 MPD ctr: inactive

What do the screens show for `CN(CC(=O)Nc1cc(S(=O)(=O)N2CCCC2)ccc1Cl)Cc1nc2ccccc2c(=O)[nH]1`?
ANO1 activ: inactive

Results for Cn1c(C(=O)O)c(C=O)c2ccccc21 ?
ANO1 activ: inactive; CHT PAM: inactive; CHT inh: -6.68*; ANO1 block: inactive; CHT inh conf: inactive; HEK293 MPD ctr: inactive

How did CCC(=O)Nc1cc(Cl)ccc1N1CCN(C(=O)CC)CC1 do in these assays?
ANO1 activ: inactive; CHT PAM: inactive; CHT inh: -8.09*; ANO1 block: inactive; CHT inh conf: 66.6%*; HEK293 MPD ctr: inactive

Results for S=C(NCCc1ccccc1)Nc1ccc(Cl)cc1 ?
ANO1 activ: inactive; CHT PAM: inactive; CHT inh: inactive; ANO1 block: inactive

How did COc1cccc(CNC(=O)c2ccc(C)c(NC3=NC4CS(=O)(=O)CC4S3)c2)c1 (configuration not stated) do in these assays?
ANO1 activ: inactive; CHT PAM: inactive; CHT inh: inactive; ANO1 block: inactive

What do the screens show for `C=C(C)COc1ccc(-c2[nH]ncc2-c2ccc(Br)cc2)c(O)c1`?
ANO1 activ: inactive; CHT PAM: inactive; CHT inh: -5.47*; ANO1 block: inactive; CHT inh conf: inactive; HEK293 MPD ctr: inactive

Results for CCCCNc1ncnc2c1cnn2-c1ccccc1 ?
ANO1 activ: inactive; CHT PAM: inactive; CHT inh: -5.39*; ANO1 block: inactive; CHT inh conf: inactive; HEK293 MPD ctr: inactive

How did COc1ccc(Nc2nc(-c3sc(N)nc3C)cs2)cc1 do in these assays?
ANO1 activ: inactive; CHT PAM: inactive; CHT inh: inactive; ANO1 block: inactive

How did CCN(CC(=O)NCc1ccc(F)cc1)C(=O)c1ccc(C(=O)c2ccccc2)cc1 do in these assays?
ANO1 activ: inactive; CHT PAM: inactive; CHT inh: -5.75*; ANO1 block: inactive; CHT inh conf: inactive; HEK293 MPD ctr: inactive

Results for CCN1CCN(CC(=O)Nc2ccc(S(=O)(=O)N3C(C)CCCC3C)cc2)CC1 (configuration not stated) ?
ANO1 activ: inactive; CHT PAM: inactive; CHT inh: -5.83*; ANO1 block: inactive; CHT inh conf: 25.4%*; HEK293 MPD ctr: inactive

How did COc1ccc(-n2nnnc2CNC(=O)C2CC(=O)N(c3ccc(Cl)cc3)C2)cc1 (configuration not stated) do in these assays?
ANO1 activ: inactive; CHT PAM: inactive; CHT inh: inactive; ANO1 block: inactive

Results for Cc1ccc(-c2nc3c(Cl)cc(Cl)cc3c(=O)n2O)cc1 ?
ANO1 activ: inactive; CHT PAM: inactive; CHT inh: -5.45*; ANO1 block: 100*; CHT inh conf: 45.8%*; HEK293 MPD ctr: inactive

Results for CN(C)C1=NC[C@H](Cc2ccccc2)N1CC1CCCC1 ?
ANO1 activ: inactive; CHT PAM: inactive; CHT inh: inactive; ANO1 block: inactive

Results for CC(=O)N(c1ccccc1)c1nc(/C=C/C(=O)Nc2c(C)cc(C)cc2C)cs1 ?
ANO1 activ: inactive; CHT PAM: inactive; CHT inh: -5.28*; ANO1 block: inactive; CHT inh conf: inactive; HEK293 MPD ctr: inactive

How did O=C(C1CCCN1S(=O)(=O)c1cccc2nsnc12)N1CCCCC1 (configuration not stated) do in these assays?
ANO1 activ: inactive; CHT PAM: inactive; CHT inh: -9.82*; ANO1 block: 25*; CHT inh conf: inactive; HEK293 MPD ctr: inactive

How did CCOC(=O)c1nn(-c2ccc(Cl)cc2)c2nnc(Cc3ccc(C)cc3)c(=O)n12 do in these assays?
ANO1 activ: inactive; CHT PAM: inactive; CHT inh: -5.94*; ANO1 block: inactive; CHT inh conf: inactive; HEK293 MPD ctr: inactive

What do the screens show for `CCCCC(=O)NNC(=S)NC(=O)c1ccc(C)cc1`?
ANO1 activ: inactive; CHT PAM: inactive; CHT inh: -9.05*; ANO1 block: inactive; CHT inh conf: 30.0%*; HEK293 MPD ctr: inactive

How did NC(=O)NC(Cc1ccccc1)C(=O)NNC(=O)COc1ccccc1Cl (configuration not stated) do in these assays?
ANO1 activ: inactive

What do the screens show for `Cc1nccn1C[C@@H]1CCc2c(c3ccccc3n2C)C1=O`?
ANO1 activ: inactive; CHT PAM: inactive; CHT inh: -5.75*; ANO1 block: inactive; CHT inh conf: 11.6%*; HEK293 MPD ctr: inactive

Results for CCOC(=O)N1CCc2c(sc3c2c(=O)n(-c2ccc(CC)cc2)c(=O)n3CC(=O)NCC2CCCO2)C1 (configuration not stated) ?
ANO1 activ: inactive; CHT PAM: inactive; CHT inh: inactive; ANO1 block: inactive

What do the screens show for `CC(C)OC(=O)c1c(NC(=O)C2CC=CCC2C(=O)O)sc2c1CCCCC2` (configuration not stated)?
ANO1 activ: inactive; CHT PAM: inactive; CHT inh: -5.16*; ANO1 block: inactive; CHT inh conf: inactive; HEK293 MPD ctr: inactive

How did Cc1ccc(OCc2cc(C(=O)N3CCC(C(O)C(C)C)CC3)no2)cc1C (configuration not stated) do in these assays?
ANO1 activ: inactive; CHT PAM: inactive; CHT inh: inactive; ANO1 block: inactive

What do the screens show for `CC(C)(C)C(=O)Nc1scc(-c2ccc(-c3ccccc3)cc2)c1C(=O)O`?
ANO1 activ: inactive; CHT PAM: inactive; CHT inh: -7.45*; ANO1 block: inactive; CHT inh conf: 36.5%*; HEK293 MPD ctr: inactive

Results for CCC(=O)N1c2ccc(S(=O)(=O)N3CCN(CC)CC3)cc2CC1C (configuration not stated) ?
ANO1 activ: inactive; CHT PAM: inactive; CHT inh: inactive; ANO1 block: inactive

Screening data deposited in PubChem by Johns Hopkins Ion Channel Center.
